From PubChem BioAssay (NCATS)
Records with an inconclusive call do not appear. Entries that show only a call come without a potency. Active and inactive are the calls of the source. The call rests on the fitted dose curve; in most records, active means well fitted activation curve with a large enough effect; inconclusive means small, poorly fitted or top-dose-only effect; inactive means flat fitted curve, though single readings scatter.

assay: Primary redox qHTS assay for identification of artifact compounds. (AID 1845223); details: Amplex Red/HRP redox cycling with DTT, fluorescence; series mostly up to 53.8 µM
How it was run: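 Redox-cycling detection via DTT (250 uM final) oxidation coupled to Amplex Red (25 uM)/HRP (250 mU/mL) in HBSS. 15 min preincubation plus 30 min after DTT, room temperature. Ex/Em 525/598 nm; 4-parameter Hill fit against DMSO and 10 uM DA3003.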

| Structure (SMILES) | Potency |
| --- | --- |
| COc1ccc2c3c4n(c2c1)[C@@H](C=C(C)C)OOC(C)(C)C[C@@H]4N1C(=O)[C@@H]2CCCN2C(=O)[C@]1(O)[C@H]3OCC=C(C)C | inactive |
| CC1=CC2/C=C(\C)CCCC(O)/C=C/C(=O)OC23C(=O)NC(CC(C)C)C3C1C (centres undefined) | inactive |
| C=CC(C)(C)c1[nH]c2c(CC=C(C)C)cc(CC=C(C)C)cc2c1C[C@@H]1NC(=O)[C@H](C)NC1=O | inactive |
| COc1cc(O)c2c(c1)/C=C/C[C@@H](O)[C@@H](O)C(=O)CCC[C@H](C)OC2=O | inactive |
| CC(=O)O[C@H]1CC[C@H]2[C@@H]3CC[C@H]4CC(=O)C=C(C)[C@]4(C)[C@H]3CC[C@]12C | inactive |
| COCC(C(=O)OC1CC2CCC(C1)N2C)c1ccccc1 (centres undefined) | inactive |
| N#CC(O[C@@H]1O[C@H](CO)[C@@H](O)[C@H](O)[C@H]1O)c1ccccc1 (some centres undefined) | inactive |
| NC(=O)c1ncn2c1CN=C(c1ccccc1Br)c1cc(F)ccc1-2 | inactive |
| Cc1c(N2C(=O)[C@@H]3[C@H](O)CCN3C2=O)ccc(C#N)c1Cl | inactive |
| CC(=O)O[C@@H]1[C@H]2CC[C@H]3[C@@](C)(O)[C@@H]4C[C@H](O)C(C)(C)[C@@]4(O)[C@H](O)C[C@@]13C[C@@]2(C)O | inactive |
| CC(=O)N1N=C(c2ccc(N)cc2)c2cc3c(cc2C[C@H]1C)OCO3 | inactive |
| C=CC/C=C\C/C=C\CCCCCCCc1cc(O)cc(O)c1 | inactive |
| CN1C2CCC1CC(OC(=O)N1Cc3ccccc3NC1=O)C2 (centres undefined) | inactive |
| COC(=O)CC1CC2(C(=O)c3c(O)cccc3C2(O)C(=O)OC)C(C)O1 (centres undefined) | inactive |
